Measurements from the supplement of paper PMC10849652.
About 7,900 targets were measured; listed, in parts, are those with a hit and a random draw of the rest. About 0.6% of all pairs of compound and target were hits. Unmarked numbers belong to inactive results.

Key:
Test in all cases: log2 fold change, soluble protein after heating vs DMSO (PISA); higher = thermal stabilisation; K562 cells, 10 uM, 30 min; active = over 0.2 and 3.5 SD of the protein, either way, in both replicates (recomputed)
[1] = compound: CC1=C(C=C(C=C1)NC(=O)C2=CC(=CC=C2)C(C)(C)C#N)NC3=CC4=C(C=C3)N=CN(C4=O)C
Outline: (§1)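 For each measurement, 10 μM compound was applied for 30 min to K562 cells at 2×10^6 cells/mL. Aliquots were heated for 3 min across 48°C-58°C, pooled, and extracted in PBS with 0.5% NP-40 at 4°C; the supernatant after 21,000xg for 90 min was soluble protein. This was quantified by TMTpro 16plex LC-MS/MS with channel sums equalised, and thermal stability was reported relative to control samples from duplicates, on a log2 fold-change scale.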

[2] = compound: CC1=C(C=C(C=C1)NC(=O)C2=CC(=CC=C2)N(C)C)NC(=O)C3=CC=C(C=C3)O
Outline: as §1

[3] = compound: CC1=CC=C(C=C1)SC2=C3C=C(SC3=CN=C2)C(=O)N
Outline: as §1

[4] = compound: CC1=NC(=CC=C1)C2=C(N=C(N2)C(C)(C)C)C3=CC4=NC=CN=C4C=C3
Outline: as §1

[5] = compound: CCCCN(Cc1ccc(C(=O)NO)cc1)C(=O)Nc1ccccc1 [Nexturastat A]
Outline: as §1

[6] = compound: CCCS(=O)(=O)Nc1ccc(F)c(C(=O)c2c[nH]c3ncc(-c4ccc(Cl)cc4)cc23)c1F [vemurafenib]
Outline: as §1

[7] = compound: CCCS(=O)(=O)Nc1ccc(F)c(C(=O)c2c[nH]c3ncc(Cl)cc23)c1F
Outline: as §1

[8] = compound: CCCc1cc(C)[nH]c(=O)c1CNC(=O)c1cc(-c2ccnc(N3CCN(C)CC3)c2)cc2c1cnn2C(C)C
Outline: as §1

[9] = compound: CCN(CC)Cc1ccc2cc(COC(=O)Nc3ccc(C(=O)NO)cc3)ccc2c1 [givinostat]
Outline: as §1

[10] = compound: CCN(CCCOc1ccc2c(Nc3cc(CC(=O)Nc4cccc(F)c4)[nH]n3)ncnc2c1)CCOP(=O)(O)O [barasertib]
Outline: as §1

UniProt P68400, sequence (P68400 whole entry, looked up): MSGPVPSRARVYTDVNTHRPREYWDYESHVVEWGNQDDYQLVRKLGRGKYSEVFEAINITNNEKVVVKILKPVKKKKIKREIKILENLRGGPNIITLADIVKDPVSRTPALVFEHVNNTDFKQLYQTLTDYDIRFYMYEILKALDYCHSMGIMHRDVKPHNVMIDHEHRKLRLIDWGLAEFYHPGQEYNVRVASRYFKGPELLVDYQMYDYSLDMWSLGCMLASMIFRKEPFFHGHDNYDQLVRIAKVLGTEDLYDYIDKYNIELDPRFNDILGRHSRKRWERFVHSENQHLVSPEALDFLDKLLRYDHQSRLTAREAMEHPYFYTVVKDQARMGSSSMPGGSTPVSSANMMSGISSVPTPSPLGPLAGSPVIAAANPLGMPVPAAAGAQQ
UniProt O14578, sequence (O14578 whole entry, looked up): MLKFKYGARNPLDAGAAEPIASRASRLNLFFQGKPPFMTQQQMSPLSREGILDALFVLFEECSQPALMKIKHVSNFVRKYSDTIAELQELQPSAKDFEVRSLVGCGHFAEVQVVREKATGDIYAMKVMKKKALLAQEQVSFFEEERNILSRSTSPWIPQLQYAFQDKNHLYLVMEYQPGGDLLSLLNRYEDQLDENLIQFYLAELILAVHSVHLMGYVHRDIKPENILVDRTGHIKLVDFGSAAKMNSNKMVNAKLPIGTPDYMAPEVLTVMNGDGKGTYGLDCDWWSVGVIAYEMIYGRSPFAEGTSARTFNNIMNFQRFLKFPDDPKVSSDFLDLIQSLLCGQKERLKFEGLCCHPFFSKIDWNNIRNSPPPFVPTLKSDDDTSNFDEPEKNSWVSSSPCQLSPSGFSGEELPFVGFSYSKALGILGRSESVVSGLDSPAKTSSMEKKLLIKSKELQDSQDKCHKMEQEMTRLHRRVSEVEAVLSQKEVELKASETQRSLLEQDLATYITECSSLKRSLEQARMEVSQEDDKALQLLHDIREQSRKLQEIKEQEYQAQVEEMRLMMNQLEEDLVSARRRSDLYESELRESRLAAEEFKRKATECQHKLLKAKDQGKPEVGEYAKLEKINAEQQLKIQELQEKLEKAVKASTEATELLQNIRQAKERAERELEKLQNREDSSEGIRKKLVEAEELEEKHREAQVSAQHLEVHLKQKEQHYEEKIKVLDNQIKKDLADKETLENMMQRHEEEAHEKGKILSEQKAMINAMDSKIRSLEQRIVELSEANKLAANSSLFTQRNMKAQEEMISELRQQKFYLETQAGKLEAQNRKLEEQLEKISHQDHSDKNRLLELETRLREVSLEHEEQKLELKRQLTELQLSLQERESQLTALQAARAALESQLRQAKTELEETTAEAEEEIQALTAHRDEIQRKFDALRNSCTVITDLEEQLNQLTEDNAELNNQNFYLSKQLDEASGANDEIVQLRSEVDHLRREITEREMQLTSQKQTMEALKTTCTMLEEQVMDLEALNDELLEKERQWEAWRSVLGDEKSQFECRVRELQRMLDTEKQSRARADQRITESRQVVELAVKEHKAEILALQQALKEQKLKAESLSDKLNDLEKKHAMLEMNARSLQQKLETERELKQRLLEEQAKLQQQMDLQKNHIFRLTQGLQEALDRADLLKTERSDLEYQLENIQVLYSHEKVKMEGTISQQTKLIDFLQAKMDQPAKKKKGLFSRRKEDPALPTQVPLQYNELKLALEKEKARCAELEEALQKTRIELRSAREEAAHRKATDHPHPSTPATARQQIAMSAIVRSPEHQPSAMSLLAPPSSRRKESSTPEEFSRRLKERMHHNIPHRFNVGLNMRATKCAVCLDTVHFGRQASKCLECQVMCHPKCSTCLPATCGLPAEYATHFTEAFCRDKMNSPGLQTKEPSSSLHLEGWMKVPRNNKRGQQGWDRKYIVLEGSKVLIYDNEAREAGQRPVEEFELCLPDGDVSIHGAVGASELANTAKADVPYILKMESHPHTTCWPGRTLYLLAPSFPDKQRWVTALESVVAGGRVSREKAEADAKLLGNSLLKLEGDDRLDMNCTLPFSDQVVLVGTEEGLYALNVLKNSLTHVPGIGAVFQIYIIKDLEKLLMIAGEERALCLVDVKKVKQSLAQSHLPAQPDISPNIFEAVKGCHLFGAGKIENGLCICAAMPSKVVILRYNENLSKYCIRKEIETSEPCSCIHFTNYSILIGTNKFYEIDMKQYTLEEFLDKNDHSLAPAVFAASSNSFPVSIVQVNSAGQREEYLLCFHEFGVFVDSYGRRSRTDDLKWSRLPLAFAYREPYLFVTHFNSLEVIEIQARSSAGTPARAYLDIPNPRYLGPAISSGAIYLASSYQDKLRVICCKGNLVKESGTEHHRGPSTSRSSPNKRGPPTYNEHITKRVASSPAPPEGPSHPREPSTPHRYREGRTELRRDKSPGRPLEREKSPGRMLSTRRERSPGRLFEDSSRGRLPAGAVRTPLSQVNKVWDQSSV
UniProt P27708, sequence (P27708 whole entry, looked up): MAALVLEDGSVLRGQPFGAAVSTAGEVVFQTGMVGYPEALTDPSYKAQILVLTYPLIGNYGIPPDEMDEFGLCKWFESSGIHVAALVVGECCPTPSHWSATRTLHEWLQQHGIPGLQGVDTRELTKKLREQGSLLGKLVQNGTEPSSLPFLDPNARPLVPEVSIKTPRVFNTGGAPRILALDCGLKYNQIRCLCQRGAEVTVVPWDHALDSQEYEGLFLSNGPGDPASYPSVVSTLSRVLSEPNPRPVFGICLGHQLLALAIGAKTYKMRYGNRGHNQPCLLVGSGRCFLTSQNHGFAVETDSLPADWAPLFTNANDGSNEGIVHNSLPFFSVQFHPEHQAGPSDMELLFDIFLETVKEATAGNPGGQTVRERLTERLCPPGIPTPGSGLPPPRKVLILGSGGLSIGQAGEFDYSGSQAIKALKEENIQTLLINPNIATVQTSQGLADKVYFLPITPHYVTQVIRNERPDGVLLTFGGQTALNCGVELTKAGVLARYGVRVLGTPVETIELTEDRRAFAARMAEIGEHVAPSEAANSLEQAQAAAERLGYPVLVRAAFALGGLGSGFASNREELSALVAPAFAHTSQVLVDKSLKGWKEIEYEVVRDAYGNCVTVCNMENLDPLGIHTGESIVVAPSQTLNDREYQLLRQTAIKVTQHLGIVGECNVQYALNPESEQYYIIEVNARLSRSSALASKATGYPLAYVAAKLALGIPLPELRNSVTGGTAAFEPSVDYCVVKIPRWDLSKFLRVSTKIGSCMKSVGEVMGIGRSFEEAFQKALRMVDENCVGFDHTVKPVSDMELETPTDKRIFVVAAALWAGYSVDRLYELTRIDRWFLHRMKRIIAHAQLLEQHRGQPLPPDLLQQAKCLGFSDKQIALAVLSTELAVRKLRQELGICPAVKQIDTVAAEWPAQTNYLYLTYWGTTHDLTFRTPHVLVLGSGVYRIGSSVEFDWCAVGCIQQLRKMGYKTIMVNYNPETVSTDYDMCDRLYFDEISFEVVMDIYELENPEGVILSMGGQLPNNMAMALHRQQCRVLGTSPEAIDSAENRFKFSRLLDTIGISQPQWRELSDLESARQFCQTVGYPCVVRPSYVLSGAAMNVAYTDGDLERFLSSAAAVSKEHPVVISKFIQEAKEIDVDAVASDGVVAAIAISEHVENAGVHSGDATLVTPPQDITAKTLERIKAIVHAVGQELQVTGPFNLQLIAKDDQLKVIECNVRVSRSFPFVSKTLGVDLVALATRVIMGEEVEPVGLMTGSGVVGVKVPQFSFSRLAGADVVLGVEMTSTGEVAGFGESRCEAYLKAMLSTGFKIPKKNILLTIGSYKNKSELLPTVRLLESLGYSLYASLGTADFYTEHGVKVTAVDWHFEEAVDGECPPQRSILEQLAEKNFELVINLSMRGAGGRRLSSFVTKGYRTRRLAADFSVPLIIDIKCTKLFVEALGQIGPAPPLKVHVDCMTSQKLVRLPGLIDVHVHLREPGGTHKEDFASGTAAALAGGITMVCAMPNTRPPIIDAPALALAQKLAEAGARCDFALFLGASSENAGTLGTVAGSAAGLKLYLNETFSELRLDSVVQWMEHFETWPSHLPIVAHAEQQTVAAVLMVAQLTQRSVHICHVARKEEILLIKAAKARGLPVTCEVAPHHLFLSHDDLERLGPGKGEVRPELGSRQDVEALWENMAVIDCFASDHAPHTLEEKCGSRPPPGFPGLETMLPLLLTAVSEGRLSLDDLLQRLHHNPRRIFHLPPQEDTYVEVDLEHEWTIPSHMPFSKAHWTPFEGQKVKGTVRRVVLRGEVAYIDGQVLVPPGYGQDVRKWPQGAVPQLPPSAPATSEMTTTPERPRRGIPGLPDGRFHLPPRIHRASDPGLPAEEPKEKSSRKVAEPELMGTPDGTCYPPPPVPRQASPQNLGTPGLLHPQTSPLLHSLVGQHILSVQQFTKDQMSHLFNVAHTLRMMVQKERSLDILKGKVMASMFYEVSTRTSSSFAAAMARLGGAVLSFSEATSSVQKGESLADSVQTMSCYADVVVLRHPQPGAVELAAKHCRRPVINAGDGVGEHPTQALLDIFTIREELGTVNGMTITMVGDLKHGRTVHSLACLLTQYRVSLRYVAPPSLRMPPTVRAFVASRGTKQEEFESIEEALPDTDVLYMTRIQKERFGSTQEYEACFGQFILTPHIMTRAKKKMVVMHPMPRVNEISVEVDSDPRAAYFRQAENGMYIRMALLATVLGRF
UniProt Q99807, sequence (Q99807 whole entry, looked up): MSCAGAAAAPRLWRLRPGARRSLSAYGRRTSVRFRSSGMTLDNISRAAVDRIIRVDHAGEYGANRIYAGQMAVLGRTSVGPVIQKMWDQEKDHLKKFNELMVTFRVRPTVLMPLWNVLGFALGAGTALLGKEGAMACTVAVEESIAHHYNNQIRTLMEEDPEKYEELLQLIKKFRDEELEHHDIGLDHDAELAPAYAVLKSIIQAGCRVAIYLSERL
UniProt Q8N668, sequence (Q8N668 whole entry, looked up): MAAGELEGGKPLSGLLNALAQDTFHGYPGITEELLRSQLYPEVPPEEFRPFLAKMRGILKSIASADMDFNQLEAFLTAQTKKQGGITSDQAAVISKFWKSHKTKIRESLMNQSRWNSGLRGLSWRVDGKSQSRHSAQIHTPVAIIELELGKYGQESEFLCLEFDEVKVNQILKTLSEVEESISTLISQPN

Target | log2 fold change [1] | log2 fold change [2] | log2 fold change [3] | log2 fold change [4] | log2 fold change [5] | log2 fold change [6] | log2 fold change [7] | log2 fold change [8] | log2 fold change [9] | log2 fold change [10]
CIT isoform 4 (UniProt O14578) | -0.105 | 0.017 | -0.003 | -0.032 | -0.02 | -0.012 | 0.01 | 0.002 | 0.033 | 0.047
C9orf64 (UniProt Q5T6V5) | 0.014 | -0.014 | 0.029 | 0.001 | 0.029 | -0.032 | 0.079 | -0.036 | 0.064 | 0.08
CSTF2 (UniProt P33240) | -0.081 | 0 | 0.002 | -0.05 | 0.026 | 0.016 | -0.053 | 0.004 | -0.014 | -0.042
CHMP4C (UniProt Q96CF2) | -0.173 | -0.01 | 0.02 | 0.081 | 0.443 (active) | 0.019 | -0.022 | -0.021 | -0.07 | 0.01
COX7C (UniProt P15954) | -0.057 | -0.187 | -0.01 | 0.088 | 0.027 | -0.018 | -0.085 | 0.143 | -0.271 | 0.061
CHCHD1 (UniProt Q96BP2) | -0.02 | -0.119 | 0.279 | 0.008 | 0.141 | -0.044 | 0.024 | -0.747 | 0.013 | -0.105
COQ7 (UniProt Q99807) | 0.028 | 0.086 | 0.02 | 0.018 | -0.068 | -0.002 | -0.061 | -0.034 | -0.091 | 0.023
CEPT1 (UniProt Q9Y6K0) | 0.048 | 0.068 | 0.005 | 0.069 | -0.123 | 0.123 | 0.016 | -0.122 | -0.023 | 0.013
CLPX (UniProt O76031) | 0.022 | -0.013 | -0.008 | 0.012 | 0 | -0.011 | -0.013 | -0.002 | 0.02 | -0.013
CDK4 (UniProt P11802) | -0.077 | -0.003 | 0.015 | -0.005 | 0.166 | -0.161 | -0.128 | -0.025 | -0.009 | -0.023
CSNK1A1 (UniProt P48729) | -0.021 | 0.03 | -0.006 | -0.12 | 0.028 | -0.006 | 0 | 0.031 | 0.037 | 0
CALB1 (UniProt P05937) | -0.004 | 0.032 | 0.027 | 0.042 | -0.023 | 0.057 | 0.019 | 0.011 | -0.031 | 0.037
COMMD1 (UniProt Q8N668) | 0.037 | -0.064 | -0.048 | 0.056 | 0.011 | -0.038 | 0.097 | 0.056 | 0.122 | 0.057
CERS2 (UniProt Q96G23) | -0.02 | 0.015 | 0.036 | 0.019 | -0.083 | -0.018 | 0.101 | -0.013 | -0.038 | -0.002
CPSF7 isoform 3 (UniProt Q8N684) | 0.015 | 0.001 | 0.014 | 0.012 | -0.003 | 0.018 | 0.007 | -0.016 | 0.01 | -0.044
CDC123 (UniProt O75794) | -0.033 | 0.006 | 0.043 | 0.048 | 0.013 | 0.011 | 0.02 | 0.038 | -0.01 | 0.028
CAD (UniProt P27708) | -0.047 | -0.009 | 0.027 | 0.012 | 0 | -0.041 | -0.018 | -0.078 | 0.008 | 0.002
CRLF3 (UniProt Q8IUI8) | 0.05 | -0.015 | 0.03 | -0.071 | 0.005 | 0.057 | 0.044 | 0.025 | 0.065 | 0.073
CRK (UniProt P46108) | -0.814 (active) | -0.019 | 0.015 | 0.091 | -0.006 | 0.048 | 0.009 | -0.008 | 0.002 | 0.046
CCDC59 (UniProt Q9P031) | -0.067 | -0.017 | -0.144 | -0.213 | 0.549 (active) | -0.037 | 0.008 | 0.113 | 0.086 | -0.013
CDC42BPB (UniProt Q9Y5S2) | -0.073 | -0.07 | -0.034 | -0.072 | 0.052 | -0.046 | -0.034 | 0.079 | -0.096 | -0.087
CSNK2A1 (UniProt P68400) | -0.047 | -0.004 | -0.044 | 0.025 | 0.034 | 0.006 | 0.008 | -0.018 | -0.003 | -0.024
CPSF3 (UniProt Q9UKF6) | -0.014 | 0.005 | -0.006 | -0.012 | -0.085 | 0.017 | 0.063 | -0.001 | -0.03 | 0.022
CHST11 (UniProt Q9NPF2) | 0.019 | 0.099 | 0.189 | 0.047 | 0.013 | 0.027 | 0.384 (active) | 0.089 | -0.029 | 0.049
CHCHD4 isoform 2 (UniProt Q8N4Q1) | 0.373 | 0.001 | 0.157 | -0.035 | -0.026 | -0.015 | 0.412 | -0.063 | 0.029 | -0.024
CDC37L1 (UniProt Q7L3B6) | 0.035 | 0.001 | -0.054 | -0.021 | -0.028 | -0.008 | 0.019 | 0.063 | 0.044 | 0.063
CDK5RAP1 (UniProt Q96SZ6) | 0.014 | -0.04 | 0.002 | 0.05 | -0.065 | -0.007 | -0.035 | 0.066 | -0.166 | -0.005
CCZ1 (UniProt P86791) | -0.005 | -0.029 | 0.014 | 0.035 | 0.009 | 0.024 | 0.011 | -0.029 | 0.028 | -0.011
CTBS (UniProt Q01459) | 0.206 | 0.014 | -0.026 | -0.065 | 0.043 | 0.093 | -0.017 | 0.017 | 0.039 | 0.03
CD53 (UniProt P19397) | -0.062 | -0.099 | -0.13 | -0.095 | -0.006 | -0.035 | -0.182 | -0.092 | -0.006 | -0.102
